An excerpt weighted towards active compounds, which were near 2.8% of everything screened.
rCAG RNA binder: r(CAG) repeat RNA binding; TO-PRO-1 dye displacement fluorescence; inhibition, % at 3 µM; hit rate 1.3% among 370,000;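 active = inhibition above the plate cutoff, the mean of all test compounds on that plate plus 3 SD, cut at about 35% in these data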;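 note: higher means more dye released from RNA so lower well fluorescence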
HGIII-sPLA2 inh: Blocks human group III sPLA2 activity | hit rate 0.56% among 370,000 | Q9NZ20 | AID 743126 | QFRET BODIPY PC-A2 liposome hydrolysis, fluorescence | inhibition, % at 12.2 µM;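 active = inhibition above mean plus 3 SD of compounds lying within the high and low control bounds, cut at about 19% in these data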
Target sequence (Q9NZ20 whole entry, looked up): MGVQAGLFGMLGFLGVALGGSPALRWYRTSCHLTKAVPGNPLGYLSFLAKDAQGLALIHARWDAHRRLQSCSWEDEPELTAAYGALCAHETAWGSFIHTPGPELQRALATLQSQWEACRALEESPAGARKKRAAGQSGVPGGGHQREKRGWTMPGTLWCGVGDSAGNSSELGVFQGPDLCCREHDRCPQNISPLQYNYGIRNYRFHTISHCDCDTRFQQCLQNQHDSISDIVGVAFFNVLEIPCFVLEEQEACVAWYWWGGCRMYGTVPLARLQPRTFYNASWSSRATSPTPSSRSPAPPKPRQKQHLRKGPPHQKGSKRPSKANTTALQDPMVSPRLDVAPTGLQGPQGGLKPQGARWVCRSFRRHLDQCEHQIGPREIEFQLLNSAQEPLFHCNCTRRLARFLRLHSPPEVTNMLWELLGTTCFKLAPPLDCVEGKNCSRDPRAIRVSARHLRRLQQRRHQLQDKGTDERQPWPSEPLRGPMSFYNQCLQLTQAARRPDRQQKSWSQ
MsrA act: activates bovine MsrA enzyme; activation, % at 10.6 µM; purified bovine MsrA, absorbance read-out; AID 602163; hit rate 0.3% among 360,000; in the data active = activation above about 7.5%
MsrA inhibitor: bovine MsrA inhibition | AID 651718 | inhibition, % at 15.5 µM | hit rate 0.75% among 360,000 | purified bovine MsrA, absorbance read-out
MsrA conf: confirmation of bovine MsrA inhibitors; shares compounds with MsrA inhibitor; purified bovine MsrA, absorbance read-out; inhibition, % at 15.5 µM; hit rate 41% among 2,300;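 note: coupled to thioredoxin reductase with NADPH and selenocystamine and DMSO as substrate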
A number is an active result; – = inactive; · = not tested or not shown; ! = not active in a repeat. Cut-off read from the data, not from the text of the source, unless noted: active = inhibition above about 4.5%; inactive = the rest.

SMILES | rCAG RNA binder | HGIII-sPLA2 inh | MsrA act | MsrA inhibitor | MsrA conf
Nc1nc(-c2cccs2)c(CC(=O)O)s1 | – | – | – | – | ·
O=C(N/N=C/c1ccccn1)c1c[nH]c2ccccc12 | – | – | – | – | ·
Cc1cccc(N2C(=O)C3CCCN3C2=S)c1 (configuration not stated) | – | – | – | – | ·
Oc1ccc(/C=N/Nc2ncc(Br)cn2)c(O)c1 | – | – | – | 6.0 | 5.2
O=C(Cc1ccc2cccnc2c1)c1ccc(O)cc1O | – | – | – | 5.0 | –
C#CCN1C=C(C(=O)OCC)C(C)NS1(=O)=O (configuration not stated) | – | – | – | – | ·
CCOC(=O)C1=C(C)NC(C)=C(C(=O)OCC)C1C(=O)OCC(=O)NC | – | – | – | 11 | –
CN(C)c1ccc(C=NCC2(O)CCOC(C)(C)C2)cc1 (configuration not stated) | – | – | – | 5.2 | 4.8
COc1cc(/C=N/N=C2/SCC(=O)N2c2ccc(O)cc2)ccc1O | – | – | – | 5.6 | 4.6
Cc1cccc(-c2nnc(NC(=O)c3ccco3)s2)c1 | – | – | – | 4.8 | –
COc1ccc(S(=O)(=O)N(C(=O)C(C)C)c2ccc3oc(=O)sc3c2)cc1 | – | – | – | – | ·
Cc1cccn2c(CN3CCSCC3)c(C(=O)N3CCOCC3)nc12 | – | – | – | – | ·
O=[N+]([O-])c1cccc(-c2ccc(C(=S)N3CCOCC3)o2)c1 | – | – | – | 5.1 | 5.6
Cc1nnc(SCC(=O)NCCN2C(=O)CSC2=O)n1-c1ccccc1 | – | – | – | – | ·
O=C1C(Nc2cccc(O)c2)=C(N2CCCCC2)C(=O)c2ccccc21 | – | – | – | 14.4 | –
COC(=O)c1cn(NC(=O)/C=C/c2cccc(OC)c2OC)c(=O)c2ccccc12 | – | – | · | – | ·
CSc1nc2nccc(-c3ccc(Cl)cc3)n2n1 | – | – | – | – | ·
Cn1c(=O)n(C)c2cc(/C=C3/SC(=O)N(CC(=O)N4CCOCC4)C3=O)ccc21 | – | – | – | 4.8 | –
Cc1ccc(S(=O)(=O)NCCN=Cc2ccc(N(C)C)cc2)cc1 | – | – | – | 4.9 | –
COc1cc(/C=C/c2cc(C(F)(F)F)[nH]c(=O)n2)cc(OC)c1OC | – | – | – | 5.6 | –
CCS(=O)(=O)Nc1ccc(C2=NN(C(=O)c3ccco3)C(c3ccco3)C2)cc1 (configuration not stated) | – | – | – | 5.1 | –
COc1ccc(/C=N\Nc2ncc(F)c(N3CCOCC3)n2)cc1OC | – | – | – | 4.7 | –
Cc1cc(/N=C/C=C2\N(C)c3ccccc3C2(C)C)n(CCC#N)n1 | – | – | – | 5.4 | –
CN(C)CCNC(=O)c1cccc(-c2cnc3c(NC=O)cc(-c4ccc(F)cc4)cn23)c1 | – | – | – | – | ·
Cc1nc(C(=O)NC2CC2)sc1C1(C)CC(c2cccc([N+](=O)[O-])c2)=NO1 (configuration not stated) | – | – | – | – | ·
SMILES | rCAG RNA binder | HGIII-sPLA2 inh | MsrA act | MsrA inhibitor | MsrA conf
CC1(CC(=O)N/N=C/c2ccc(-c3ccc(Cl)cc3)o2)OCCO1 | – | – | – | 7.7 | 4.8
O=C(N/N=C/c1ccco1)c1cccc(N2CCCC2=O)c1 | – | – | – | – | ·
O=C(NNC(=S)NC(=O)c1ccc(F)cc1)c1ccncc1 | – | – | – | – | ·
COc1ccc(Nc2nc3ccc(C)cn3c(=O)c2/C=N/O)cc1 | – | – | – | 5.0 | –
CCN(CC)c1ccc(/C=N/N2C(=O)c3ccccc3C2=O)cc1 | – | – | – | – | ·
O=[N+]([O-])c1ccc(Nc2nc(NCCO)nc(N3CCCC3)n2)cc1 | – | – | – | – | ·
CN1CCc2c(sc3c2C(=O)NC(c2cn(Cc4ccccc4)c4ccccc24)N3)C1 (configuration not stated) | – | – | – | 5.5 | –
C=C(C)CNC(=S)N/N=C/c1ccc(N2CCOCC2)cc1 | – | – | – | 6.1 | 5.1
O=C(O)CC1S/C(=N/N=C/c2ccc([N+](=O)[O-])cc2)N(c2ccc(O)cc2)C1=O (configuration not stated) | – | – | – | 6.8 | –
Cc1cc(C)cc(C(=O)OCC(=O)N2CCCCCC2)c1 | – | – | – | – | ·
COc1cccc(N2CCN(C(=O)c3ccc(=O)oc3)CC2C)c1 (configuration not stated) | – | – | – | 4.9 | –
Cc1cnc(C(=O)OCC(=O)Nc2cccc(C)c2C)cn1 | – | – | – | – | ·
Cc1cccn2c(=O)c3cc(C(=O)NCCN4CCOCC4)c(=N)n(CCCN4CCOCC4)c3nc12 | – | – | – | 5.4 | –
Cc1ccc2nc(/C(C#N)=N/O)[nH]c2c1 | – | – | – | 5.1 | –
Cc1c(N=C/C=C2/N(C)c3ccccc3C2(C)C)c(=O)n(-c2ccccc2)n1C | – | – | – | 5.7! | –
Cc1ccc(Nc2ccc(C(F)(F)F)cc2[N+](=O)[O-])cc1 | – | – | – | 10.0 | 17
COc1cccc(/C=N/n2c(CO)nc3ccccc32)c1OC | – | – | – | 10 | 13
COc1ccc(C(C#N)=Cc2ccc(N(C)CCC#N)cc2)cc1 | – | – | – | – | ·
COC[C@H]1CCCN1c1ccc2c(c1)O[C@@H](COCc1ccccc1)CN([C@@H](C)c1ccccc1)S2(=O)=O | – | – | – | – | ·
COc1ccc(-c2cc(NC=O)c3ncc(-c4cccc(C(=O)NCCN(C)C)c4)n3c2)cc1 | – | – | – | 11.4 | –
CCCCOCCCNC(=O)C[C@H]1C[C@@]2(C(=O)OC)C(=C[C@H](C(C)C)O[C@@H]2C2CC2)N(Cc2ccco2)C1=O | – | – | · | · | ·
CNC(=O)c1cccc(NC(=O)CCCNC(=O)c2ccc(Cl)cc2)c1 | – | – | – | – | ·
CC1CCN(C2=NC(=O)/C(=C/c3ccccc3F)S2)CC1 | – | – | – | 5.4 | –
Cc1cnc(=O)[nH]c1SCC(=O)Nc1nccs1 | – | – | – | – | ·
Cc1nc(N)sc1C(=O)N/N=C/c1cccnc1 | – | – | – | 5.8 | –
SMILES | rCAG RNA binder | HGIII-sPLA2 inh | MsrA act | MsrA inhibitor | MsrA conf
CCOC(=O)Cc1csc2nc(-c3ccccc3)cn12 | – | – | · | – | ·
CCN1C(=O)C(O)(CC(=O)/C=C/C=C/c2ccccc2)c2ccccc21 (configuration not stated) | – | – | – | 5.8 | –
Cc1cc(Br)c(OCc2ccc(C(=O)N/N=C3\CC4CC=CC34)cc2)c(Br)c1 (configuration not stated) | – | – | – | – | ·
O=C(N/N=C/c1ccc[nH]1)c1c[nH]c2ccccc12 | – | – | – | 5.8 | –
Cc1ccc(Nc2n[nH]c(C)c2[N+](=O)[O-])c(C)c1 | – | – | – | 10 | 9.1
COc1cccc(CNC(=O)c2cc3c(cc2Cl)N2CCCCCC2=NS3(=O)=O)c1 | – | – | – | – | ·
O=C1CC(NC(=O)C(F)(F)F)c2cc3c(cc21)OCO3 (configuration not stated) | – | – | – | – | ·
COc1ccc(OC)c(C(=O)COC(=O)c2ccc([N+](=O)[O-])o2)c1 | – | – | – | – | ·
O=S(=O)(Nc1ccc2cn[nH]c2c1)c1cc(Br)ccc1Br | – | – | – | 6.2 | –
Oc1ccc(C=NNc2ccccn2)c(O)c1 | – | – | – | 5.1 | –
COC(=O)N/N=C/c1ccc(-c2cccc(Cl)c2)o1 | – | – | – | 6.4 | 5.1

Source: PubChem BioAssay (The Scripps Research Institute Molecular Screening Center)
